The values that follow come from PubChem BioAssay AID651602 (The Scripps Research Institute Molecular Screening Center, 2012).

The whole screen tested about 360,000 compounds, of which about 950 (0.26%) were called active. No stated cut-off is given here; in the data, active means inhibition above about 11%; inactive means the rest. The sample as a whole holds a higher share of actives than the screen did.

Usually inhibition stands for the change of the read-out against control, counted positive when it falls.

The nature of the test: growth loss of phage-infected E. coli, primary screen, RecBCD inhibitor project, absorbance, with phage, HTS (AID 651602). To be noted: at 11.9 µM, active compounds read high.
Take `COCc1[nH]nc2c1C(c1ccccc1)N(c1ccccc1)C2=O` (stereo not drawn): the inhibition is 1.43% (inactive).

With `CC(C)CNc1cccc2c1S(=O)(=O)N[C@H](C)CO2`, the inhibition was 5.2% (inactive).

For the molecule `COC(=O)c1cc2c(c3c4ccccc4n(S(=O)(=O)c4cccc(C)c4)c13)C(=O)N(Cc1ccccc1)C2`, the inhibition is 5.66% (inactive).

On to `O=C(C(=O)N1CCC(CNC(=O)c2cccnc2Cl)CC1)c1cccs1`, for which the inhibition was 2.71% (inactive).

As for `COC(=O)[C@H](CC(C)C)NS(=O)(=O)c1c(F)cccc1F`, the inhibition is 4.61% (inactive).

For the molecule `CCOC(=O)CNC(=O)N(C)[C@H]1C[C@H]2c3[nH]c4c(-c5ccc6c(c5)OCO6)cccc4c3CCN2C(=O)[C@H]1[C@H](C)O`, the inhibition is 1.25% (inactive).

Regarding `COCCCNC(=O)C[C@H]1C[C@@]2(C(=O)OC)C(=C[C@H](C(C)(C)C)O[C@@H]2C)N(Cc2ccc3c(c2)OCO3)C1=O`, the inhibition is 0.08% (inactive).

For the molecule `CCCCCCCCN1C(=O)[C@@H](CC(=O)NCCCC)C[C@@]2(C(=O)OC)C1=C[C@H](C(C)(C)C)O[C@@H]2C`, the inhibition was 3.8% (inactive).

As to `COC(=O)C1=C(C)NC(=S)NC1c1ccc(OC)cc1` (stereo not drawn), the inhibition is 3.49% (inactive).

For `CN1C(=O)C2CC(O)C(SC3CC4C(=O)N(C)C(=O)C4CC3O)CC2C1=O` (stereo not drawn), the inhibition is 5.11% (inactive).

Turning to `Brc1ccc(COCCc2cn(Cc3ccccc3)c3ccccc23)cc1`, the inhibition was 2.34% (inactive).

For `Oc1c(CN2CCN(c3ccc(F)cc3)CC2)cc(Cl)c2cccnc12`, the inhibition is 13% (active).

As for `S=C(NCC1COc2ccccc2O1)Nc1ccc(Br)cc1` (stereo not drawn), the inhibition is 11.1% (active).

Take `Nc1ccn([C@@H]2O[C@H](C(=O)N[C@H]3CCCCNC3=O)[C@@H](O)[C@H]2O)c(=O)n1`: the inhibition is 1.72% (inactive).

Regarding `C#CCN([C@@H](C)C(=O)OCC)S(=O)(=O)c1ccc(Br)cc1F`, the inhibition is 1.36% (inactive).

For the molecule `O=c1ccc2c(-c3ccccc3S(=O)(=O)O)c3ccc(O)c(O)c3oc-2c1O`, the inhibition is 12.7% (active).

Take `O=C(CC(=O)N/N=C\c1cccc(Cl)c1Cl)NCc1ccccc1`: the inhibition is 3.05% (inactive).

For the molecule `COC(=O)C1=C(C(=O)OC)C2C=C(C(C)C)C1C(=O)C2(C)O` (stereo not drawn), the inhibition was 3.33% (inactive).

With `Cc1c(C=O)c2ccccc2n1CC(=O)O`, the inhibition was 0.31% (inactive).

On to `COC(=O)c1ccc(CN2C(=O)[C@]3(OCCC=C[C@H]3C)c3c(Br)cccc32)cc1`, for which the inhibition was 1.58% (inactive).

With `Nc1c(C(=O)Nc2ccc3c(c2)OCCO3)nnn1Cc1ccccc1`, the inhibition is 5.25% (inactive).

Consider `O=C(COC(=O)COc1cc(Cl)c(Cl)cc1Cl)NC1CC1`, for which the inhibition was 3.17% (inactive).

With `COC(=O)[C@]12C[C@H](CC(=O)NCc3cccc(C(F)(F)F)c3)C(=O)N(Cc3ccc4c(c3)OCO4)C1=C[C@H](COCc1ccccc1)O[C@@H]2C`, the inhibition is 2.25% (inactive).

For the molecule `Cc1cc(Br)cn2c(Cc3ccccc3C(F)(F)F)c(-c3ccc(C#N)cc3)nc12`, the inhibition is 4.55% (inactive).

For the molecule `CC(c1cccnc1)N(CCN(C)C)C(=O)Nc1ccc(Cl)c(Cl)c1` (stereo not drawn), the inhibition was 1.6% (inactive).

For `C=CC1=C(C(=O)O)N2C(=O)[C@@H](NC(=O)/C(=N/OCC(=O)O)c3csc(N)n3)[C@H]2SC1`, the inhibition is 102% (active).

Turning to `CC[C@H](NC(=O)[C@H](Cc1ccccc1)NC(=O)[C@H]1O[C@@H](n2cnc3c(=O)[nH]c(N)nc32)[C@H](O)[C@@H]1O)c1ccccc1`, the inhibition was 3.64% (inactive).

As for `CC(=O)N(O)CCCCCNC(=O)CCC(=O)N(O)CCCCCNC(=O)CCC(=O)N(O)CCCCCNC(=O)CCC(=O)O`, the inhibition is 11.2% (active).

Consider `CCOC(=O)c1ccc(NC(=O)CCn2c(=O)oc3ccccc32)cc1`, for which the inhibition was 1.49% (inactive).

As for `ON=C1/C(=N\O)CC2(C/C1=N/O)OCCO2`, the inhibition was 13.7% (active).

For the molecule `N#Cc1ccc(OCCCN2CCC(C(O)(c3ccccc3)c3ccccc3)CC2)c(F)c1`, the inhibition is 0.63% (inactive).

As to `CC(=NNC(N)=O)c1ccc(Cl)c(-n2cccc2)c1`, the inhibition is 5.68% (inactive).

On to `COC(=O)C1=C(C)N(Cc2ccc(C(F)(F)F)cc2)C(=NCc2ccc(C(F)(F)F)cc2)NC1c1cccc(Cl)c1` (stereo not drawn), for which the inhibition is 1.58% (inactive).

Regarding `C=CCn1c(=O)c(C(=O)NCc2ccc3c(c2)OCO3)c(O)c2ccccc21`, the inhibition is 12.1% (active).

With `CC(=O)c1c(C)n([O-])c2ccccc2[n+]1=O`, the inhibition is 25.5% (active).

As to `CCOC(=O)C1=C(C(=O)OCC)C2N(Cc3ccc(C#N)cc3)c3ccccc3[C@@]23C[C@@H](C(=O)OC)N(S(=O)(=O)c2ccc(F)cc2)C3=N1` (stereo partly drawn), the inhibition is 2.71% (inactive).

Take `COC(=O)C1=C(C)N(Cc2cccc(C(F)(F)F)c2)C(=NCc2cccc(C(F)(F)F)c2)NC1c1ccccc1C(F)(F)F` (stereo not drawn): the inhibition is 9.37% (inactive).

For the molecule `CCCCOCC1CN(CCCC)S(=O)(=O)c2c(Oc3ccc(F)cc3)cccc2O1` (stereo not drawn), the inhibition was 5.95% (inactive).

For the molecule `O=C(NC(Nc1nc2ccc([N+](=O)[O-])cc2s1)(C(F)(F)F)C(F)(F)F)c1ccccc1`, the inhibition was 12.8% (active).

With `C[C@@H]1CN([C@H](C)CO)C(=O)CCCn2cc(nn2)CO[C@H]1CN(C)C(=O)Nc1ccc(N2CCCCC2)cc1`, the inhibition was 1.36% (inactive).

Consider `O=S(=O)(c1cccs1)N1CCCc2nc(-c3ccc(Br)cc3)ccc21`, for which the inhibition is 3.49% (inactive).

As for `O=C(CSc1ccc(-c2ccccn2)nn1)Nc1ccccc1`, the inhibition was 12.9% (active).

Consider `CCCCCCCCN1C(=O)[C@@H](CC(=O)NCc2ccccc2)C[C@@]2(C(=O)OC)C1=C[C@H](C(C)(C)C)O[C@@H]2C`, for which the inhibition is 1.01% (inactive).

Take `Cc1cc(OC(=O)NCCc2ccc(F)cc2)ccc1F`: the inhibition was 1.19% (inactive).

For `CCN1C(=O)N[C@@H]2C[C@H](C(=O)N3CCCC3)[C@H](C)[C@H](c3ccccc3)C[C@@H]21`, the inhibition was 4.26% (inactive).

In the case of `COCCNC(=S)N(CCc1c(C)[nH]c2ccc(C)cc12)Cc1cccnc1`, the inhibition is 2.3% (inactive).

`CC(C)C[C@H](NC(=O)CC1CCCC1)C(=O)N1CCC[C@H]1C(=O)NCc1ccccc1`: the inhibition is -1.58% (inactive).

For `Cc1cccc(C)c1NC(=O)CN1CCN(c2ccc(F)cc2)CC1`, the inhibition is 2.55% (inactive).
